Screening results: PubChem, National Center for Advancing Translational Sciences (NCATS)
JMJD2A Tudor: inhibitors of human JMJD2A Tudor domain. Potency, µM (series often up to 114 µM), actives largely listed as inhibitors. 4.4% of 390,000 active. O75164. AID 504339. AlphaScreen JMJD2A-Tudor / H3K4me3 peptide binding; note: nearly all actives have a fitted effect of over 50% in size
Target sequence (O75164 whole entry, looked up, the tested form may be a part): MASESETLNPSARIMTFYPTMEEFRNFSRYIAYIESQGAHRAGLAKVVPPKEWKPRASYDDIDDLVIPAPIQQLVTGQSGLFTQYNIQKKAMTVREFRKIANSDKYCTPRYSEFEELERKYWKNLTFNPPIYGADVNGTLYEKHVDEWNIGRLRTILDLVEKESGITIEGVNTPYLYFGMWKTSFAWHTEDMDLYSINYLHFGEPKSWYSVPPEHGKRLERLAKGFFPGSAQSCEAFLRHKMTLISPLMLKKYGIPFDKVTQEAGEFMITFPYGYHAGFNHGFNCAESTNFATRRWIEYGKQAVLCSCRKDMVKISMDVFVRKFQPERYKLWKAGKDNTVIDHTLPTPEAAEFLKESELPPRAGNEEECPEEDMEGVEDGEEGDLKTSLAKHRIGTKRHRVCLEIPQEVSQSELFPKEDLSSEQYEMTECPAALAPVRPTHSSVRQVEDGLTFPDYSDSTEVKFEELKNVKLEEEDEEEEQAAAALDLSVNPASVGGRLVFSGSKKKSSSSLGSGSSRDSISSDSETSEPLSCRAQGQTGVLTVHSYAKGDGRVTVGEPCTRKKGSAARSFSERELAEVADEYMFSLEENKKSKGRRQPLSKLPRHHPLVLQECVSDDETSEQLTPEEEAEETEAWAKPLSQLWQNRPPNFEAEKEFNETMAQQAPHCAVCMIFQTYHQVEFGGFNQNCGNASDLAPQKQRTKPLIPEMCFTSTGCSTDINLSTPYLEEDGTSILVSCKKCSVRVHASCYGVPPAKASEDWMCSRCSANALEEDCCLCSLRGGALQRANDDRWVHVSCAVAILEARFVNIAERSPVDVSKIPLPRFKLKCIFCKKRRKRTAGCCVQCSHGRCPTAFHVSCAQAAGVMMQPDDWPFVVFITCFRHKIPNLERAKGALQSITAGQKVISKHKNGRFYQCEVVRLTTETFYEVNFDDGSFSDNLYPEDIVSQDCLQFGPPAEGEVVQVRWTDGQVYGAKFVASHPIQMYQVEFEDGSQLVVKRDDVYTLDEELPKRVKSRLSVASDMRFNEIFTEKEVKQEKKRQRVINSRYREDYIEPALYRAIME
HP1b binding inh: HP1-beta chromodomain-methylated histone interaction inhibition; AID 540317; 0.56% of 390,000 active; P83916; AlphaScreen HP1-beta / biotin-H3K9me3 peptide binding; Potency, µM (doses to about 114 µM), most hits filed as inhibitors; note: nearly all actives have a fitted effect of over 70% in size
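Compound inhibition of the preformed complex between 50 nM HP1-beta and 50 nM biotinylated H3K9me3 peptide was read by AlphaScreen. Buffer was PBS pH 7.4 with 0.01% Tween-20. Incubations ran 30 min at room temperature, with 10 ug/mL donor/acceptor beads.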
G9a inh: blocks human histone lysine methyltransferase G9a; 8.8% of 350,000 active; Potency, µM (series often up to 102 µM), usual class: inhibitors; Q96KQ7; G9a H3K9 monomethylation, AlphaScreen, 2 h; note: nearly all actives have a fitted effect of over 75% in size
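AlphaScreen read-out: biotin-H3K9 peptide (500 nM) methylation by 20 nM enzyme with 20 uM SAM, 2 h at room temperature after 15 min compound preincubation; anti-monomethyl H3K9 antibody plus donor/acceptor beads, 10 min dark.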
BAZ2B inh: BAZ2B (human) inhibition; Q9UIF8; AlphaScreen BAZ2B-H3K14Ac peptide displacement; Potency, µM (highest dose often 114 µM), actives largely listed as inhibitors; 4.4% of 360,000 active; note: nearly all actives have a fitted effect of over 60% in size
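AlphaScreen luminescence quantifies BAZ2B engagement of H3K14Ac peptide; the protein and biotinylated peptide are both at 50 nM final, buffer PBS pH 7.4 with 0.01% Tween-20, all steps at room temperature.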
Sfp inh: blocks B. subtilis Sfp PPTase activity | 3.5% of 310,000 active | Q9F4F7 | Biochemical Sfp PPTase activity, qHTS | AID 1490 | Potency, µM, usual class: inhibitors;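 note: the enzyme is Sfp with the accession as filed and its product quenches rhodamine fluorescence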
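Sfp 15 nM + cpd, 15 min RT; start w/ rhodamine-CoA 5 uM, BHQ-2-YbbR 12.5 uM (final); 50 mM Hepes pH 7.6, 10 mM MgCl2, 0.01% NP-40, 0.01% BSA; read 525/598 nm at 0 and 30 min.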
A number is an active result; n = inactive; u = inconclusive; x = no result given; ! = not confirmed by another sample; [ ] = remark or other dose. Compounds with a hit are over-represented: about 12% of the library has one in this group of screens. Calls come from the whole dose curve; as a rule, active = well fitted curve in the direction sought with a large enough effect; inconclusive = small, poorly fitted or top-dose-only effect, or another doubt; inactive = no such curve, though single readings can be large; an effect the other way counts as inactive or inconclusive.

SMILES	JMJD2A Tudor	HP1b binding inh	G9a inh	BAZ2B inh	Sfp inh
O=C(O)COc1ccccc1-c1nc(-c2ccccc2)c(-c2ccccc2)[nH]1	n	n	79.4µM	u	n
C#CCOCCOCCOCCNc1nc(N2CCN(C(=O)Cn3cc(CCO)nn3)CC2)nc(N2CCN(C(=O)[C@H](C(C)C)n3cc(CCO)nn3)CC2)n1	n	n	45µM	u	n
O=C1CCCC2=C1C(c1ccc(O)c(O)c1)Nc1ccc3ncccc3c12 (stereo not drawn)	25µM	u	1.1µM	50µM	u
O=C(Cn1c(=O)cnc2ccccc21)Nc1cc(Cl)ccc1N1CCOCC1	u	n	x	x	x
O=C(CN1C(=O)c2ccccc2C1=O)NN1C(=O)c2ccccc2C1=O	n	n	u	u	44.7µM
O=C1COc2ccc(S(=O)(=O)N3CCCCCC3)cc2N1	n	n	n	n	n
CCCn1c(N)c(C(=O)CSc2nc3ncc(Cl)cc3[nH]2)c(=O)n(C)c1=O	n	n	n[2.33 µM]	n	x
COc1ccc(C(=O)N/N=C/c2ccc(OC)c(CN3CCc4cc(OC)c(OC)cc4C3C)c2)cc1 (stereo not drawn)	n	n	n	n	100µM
CCOc1ccc2[nH]c(=O)c(CN(C(=O)N3CCOCC3)C3CC3)cc2c1	x	x	n	n	n
Cc1nc(SCc2nc3c(F)cccc3[nH]2)c2oc3ccccc3c2n1	79µM	n	x	x	x
CCOC(=O)c1sc(NC(=O)CSc2nc(-c3ccco3)cc(C(F)(F)F)n2)c(C(=O)OCC)c1C	n	n	x	x	x
COc1cc(/C=N/NC(=S)N/N=C/c2cc(OC)c(OC)c(OC)c2)cc(OC)c1OC	u	n	u	n	n
COc1ccc(S(=O)(=O)N2CCN(C(=O)c3cc4c(s3)CCC4)CC2)cc1	7.9µM	u	x	x	x
CC(C)c1nc(N2CCN(C(=O)c3ccco3)CC2)c(C#N)c2c1COC(C)(C)C2	n	u	u	u	n
COc1ccc(C(=O)CC2SC(N)=NC2=O)cc1 (stereo not drawn)	n	n	n[12.7 µM]	n	n
Cc1cc(=O)oc(C)c1C(=O)NCc1ccccn1	2.5µM	n	1.6µM	16µM	n
COc1cccc(CC(=O)OCC(=O)Nc2nnc(-c3ccccc3)o2)c1	n	n	n	n	x
O=C(c1cccc([N+](=O)[O-])c1)N1CCOCC1	n	n	n	n	n
O=C(CSc1cn[nH]n1)Nc1ccccc1C(F)(F)F	n	n	25µM	n	n
Oc1ccccc1C1NN=C(c2ccccc2)S1 (stereo not drawn)	n	n	x	17.8µM	n
O=C(CN1C(=O)c2ccc([N+](=O)[O-])cc2C1=O)NCc1ccco1	n	n	n	n	n
CC(=O)Nc1ccc(SCC(=O)NC(=O)c2ccccc2Br)cc1	n	n	u	n	x
Nc1ncc(Br)cc1N=Cc1ccccc1	n	n	u	n	79µM
S=c1[nH]nc(-c2ccncc2)n1/N=C/C(Cl)=C\c1ccccc1	18µM	n	x	50µM	u
CC(=O)Nc1ccc(S(=O)(=O)N2CCc3ccccc3C2CC(=O)O)cc1 (stereo not drawn)	n	n	n	n	n
SMILES	JMJD2A Tudor	HP1b binding inh	G9a inh	BAZ2B inh	Sfp inh
Cc1ccc(CCC(=O)Nc2ccc(S(N)(=O)=O)cc2)o1	n	n	2.2µM	n	5µM
Cc1cc(-c2n[nH]c(=S)n2/N=C/c2ccc(C)s2)n[nH]1	7.9µM	n	1.8µM	u	n
O=C(NCCc1ccccc1)C1CCN(Cc2cc3ccccc3n2Cc2cccc(Cl)c2)CC1	n	n	n	n	x
Cc1ccc(OCCN2CCOCC2)cc1C	n	n	n	n	n
Cc1nc2ccccn2c1C(=O)N/N=C/c1cc(C)n(-c2ccc(Br)cc2)c1C	u	n	n	45µM	n
O=C(NCc1ccco1)C1CCCN1C(=O)Nc1ccc(Cl)cc1 (stereo not drawn)	14µM	n	n	x	n
CCOc1ccc(CCNC(=O)c2ccc3nc(N4CCC(C)CC4)sc3c2)cc1OCC	n	n	n	n	x
N#C/C(=C\c1ccncc1)c1ccc(NC(N)=O)cc1	n	n	n	n	n
O=C1CCCC2=C1C(c1cccc(O)c1)C1=C(N2)c2ccccc2C1=O (stereo not drawn)	n	n	31.6µM	n	n
Cc1oc2c(c1C(=O)NCc1cccc(Br)c1)C1=NCCN1C=N2	n	n	n	n	x
O=C(Cc1ccc([N+](=O)[O-])cc1)c1c(O)cc(O)cc1O	n	n	50µM	n	n
COc1ccc(N(CC(=O)NC(C)C)S(=O)(=O)c2ccc(NC(C)=O)cc2)cc1	n	n	1.4µM	n	n
S=C(NNC(=S)Nc1ccccc1)Nc1ccccc1	n	u	0.355µM	n	50.1µM
CCCOc1ccc(-c2csc3nc[nH]c(=O)c23)cc1	n	n	x	n	n
CCCOc1ccc(C(O)(CCN2CCCCC2)c2ccccc2OC)cc1 (stereo not drawn)	n	n	n	n	n
O=C(CCCN=C1NS(=O)(=O)c2ccccc21)Nc1ccc(Cl)cc1	n	n	n[12.7 µM]	n	x
O=C(COc1ccc2ccccc2c1)N/N=C/c1ccccn1	u	u	n[0.501 µM]	n	u
Cc1ccc(N(C)S(=O)(=O)c2cccc(C(=O)NNC(=O)c3ccncc3)c2)cc1	n	n	n	n	x
O=[N+]([O-])c1ccc2[nH]c(=S)[nH]c2c1	n	n	x	x	x
COc1ccc(C(=O)NC2CCN(C(=O)Nc3ccccc3Cl)CC2)cc1	n	n	n	n	n
FC(F)(F)c1ccccc1-c1cncnc1NCCc1cnc[nH]1	x	x	x	x	n
O=C(c1cccc([N+](=O)[O-])c1)n1nc(-c2ccccc2)nc1NCc1ccccc1	u	n	45µM	n	n
COc1cc2nc(NC(=O)c3ccc(S(=O)(=O)N4CCc5ccccc54)cc3)sc2cc1OC	n	n	n	n	x
CCOc1ccccc1N1CCN(C2=C(NS(=O)(=O)c3cccs3)C(=O)c3ccccc3C2=O)CC1	8.9µM	u	u	8.9µM	u
Cc1noc(C)c1C(=O)Nc1ccc(N(C)C)cc1	n	n	u	n	n
SMILES	JMJD2A Tudor	HP1b binding inh	G9a inh	BAZ2B inh	Sfp inh
N#C/C(=C/c1ccc(C(=O)O)cc1)C(=O)NCc1ccccc1	n	n	u	n	18µM
CCOCCCn1c(=S)[nH]c2cc(C(=O)NCC(OC)OC)ccc2c1=O	n	n	25µM	u	n
COc1cc(C2c3c(oc4cc(C)c(C)cc4c3=O)C(=O)N2CCCN2CCOCC2)ccc1O (stereo not drawn)	n	n	28µM	n	x
Clc1ccc2nc(CN3CCCCC3)cn2c1	n	n	50µM	n	n
Cc1cccc(-n2c(CNC(=O)c3ccc(S(=O)(=O)N4CCCC4)cc3)n[nH]c2=S)c1	10µM	n	0.71µM	n	n
Cc1ccc(CNC(=O)CSc2nc(=O)n3ccccc3n2)cc1	n	n	n	n	x
